Bioassay records from PubChem.
JMJD2A Tudor = blocks the human JMJD2A Tudor domain. 390,000 tested, 4.4% active. AlphaScreen JMJD2A-Tudor / H3K4me3 peptide binding. Potency, µM (top dose mostly 114 µM), for the others: at the top dose activity change, negative = inhibition, usual class: inhibitors. O75164; also: potency is read from the fitted curve at half-maximal effect; % is scaled to controls: 0 for no effect and ±100 for the full control effect; nearly all actives have a fitted effect of over 50% in size
BAZ2B block = inhibitors of human BAZ2B bromodomain | Q9UIF8 | Potency, µM (highest dose often 114 µM), without a hit: at the highest dose activity change, negative = inhibition, most hits filed as inhibitors | AID 504333 | 360,000 tested, 4.4% active | AlphaScreen BAZ2B-H3K14Ac peptide displacement; also: potency is read from the fitted curve at half-maximal effect; % is scaled to controls: 0 for no effect and ±100 for the full control effect; nearly all actives have a fitted effect of over 60% in size
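Compounds, titrated to a top concentration of 110 uM, were incubated 30 min at room temperature with preformed BAZ2B/acetyl-K14 H3 peptide complex (50 nM each). Proximity signal was measured by AlphaScreen after 20 min with beads.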
G9a inh = G9a (human) methyltransferase inhibition; Potency, µM (doses to about 102 µM), without a hit: at the highest dose activity, negative = inhibition, hits mostly inhibitors; Q96KQ7; G9a H3K9 monomethylation, AlphaScreen, 2 h; AID 504332; 350,000 tested, 8.8% active; also: potency is read from the fitted curve at half-maximal effect; % is scaled to controls: 0 for no effect and ±100 for the full control effect; nearly all actives have a fitted effect of over 75% in size
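Readings reflect AlphaScreen signal from monomethyl-H3K9 antibody detection. HMT at 20 nM; substrate b-H3K9 500 nM; cofactor SAM 20 uM; 2 h RT reaction; compounds tested as titrations in qHTS with 15 min preincubation.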
CtBP-E1A inh = CtBP/E1A binding inhibition | AlphaScreen GST-E1A/His-CtBP binding, 1536-well; hits give low values | activity change, % (no concentration beside the values) | 340,000 tested, 0.49% active | AID 651724; in the data active = activity change below about -65%; inconclusive = mostly about -30% to -63%; also: % is scaled to controls: 0 for no effect and ±100 for the full control effect
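Homogeneous bead-based format: GST-tagged E1A captured on glutathione donor beads, His-tagged CtBP on nickel acceptor beads; compounds precede bead addition by 2 h at 37 °C.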
HP1b binding inh = blocks HP1-beta chromodomain binding to methylated histone tails. P83916. AlphaScreen HP1-beta / biotin-H3K9me3 peptide binding. Potency, µM (top dose mostly 114 µM), for inactives: top-dose activity change, negative = inhibition, hits mostly inhibitors. 390,000 tested, 0.56% active. AID 540317; also: potency is read from the fitted curve at half-maximal effect; nearly all actives have a fitted effect of over 70% in size
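HP1-beta protein (50 nM final) preincubated 30 min at room temperature with biotinylated H3(1-18)K9me3 peptide (50 nM) in PBS pH 7.4, 0.01% Tween-20, then compound added for 30 min. AlphaScreen streptavidin donor/nickel chelate acceptor beads (10 ug/mL final), 30 min dark, luminescence read.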
Six1-Eya2 blk = blocks human Six1 binding to Eya2. Q15475+O00167. AlphaScreen GST-Six1/His-Eya2 binding, biochemical; hits give low values. activity change, % (concentration not given with the values). 360,000 tested, 0.56% active; in the data active = activity change below about -65%; inconclusive = mostly about -30% to -63%; also: % is scaled to controls: 0 for no effect and ±100 for the full control effect
Target sequence (O00167 whole entry, looked up): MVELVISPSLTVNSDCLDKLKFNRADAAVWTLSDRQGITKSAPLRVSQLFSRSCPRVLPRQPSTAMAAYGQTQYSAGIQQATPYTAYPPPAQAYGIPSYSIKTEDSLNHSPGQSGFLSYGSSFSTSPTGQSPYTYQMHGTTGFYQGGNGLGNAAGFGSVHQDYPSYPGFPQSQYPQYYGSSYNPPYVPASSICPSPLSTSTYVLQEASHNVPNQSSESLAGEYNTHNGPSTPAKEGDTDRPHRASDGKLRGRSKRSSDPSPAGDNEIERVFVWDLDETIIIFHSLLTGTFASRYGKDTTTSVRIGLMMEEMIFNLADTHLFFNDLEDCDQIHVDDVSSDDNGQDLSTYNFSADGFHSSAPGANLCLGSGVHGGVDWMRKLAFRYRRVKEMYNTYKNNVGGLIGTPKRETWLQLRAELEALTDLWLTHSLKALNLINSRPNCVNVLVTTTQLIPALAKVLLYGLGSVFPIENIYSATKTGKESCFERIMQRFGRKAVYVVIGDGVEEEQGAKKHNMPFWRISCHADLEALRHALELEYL
Target sequence (Q15475 whole entry, looked up): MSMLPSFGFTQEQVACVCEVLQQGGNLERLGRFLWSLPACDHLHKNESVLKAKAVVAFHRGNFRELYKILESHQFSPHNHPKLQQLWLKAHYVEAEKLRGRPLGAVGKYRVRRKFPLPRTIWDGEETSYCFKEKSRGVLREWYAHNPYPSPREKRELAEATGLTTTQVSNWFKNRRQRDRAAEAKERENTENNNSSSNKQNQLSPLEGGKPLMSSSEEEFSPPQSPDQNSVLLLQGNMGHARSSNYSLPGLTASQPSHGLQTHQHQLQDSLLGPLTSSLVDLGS
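GST-Six1 + His-Eya2 (5X stock: 250/500 nM); Tris pH 8.0, 300 mM NaCl, 0.05% BSA, 0.02% Tween 20; GSH donor/Ni acceptor beads; 1 h 37 °C dark; AlphaScreen readout.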
Numbers without * were called inactive; ? = inconclusive; . = no result shown; ! = not confirmed by another sample; [ ] = remark or other dose. A selection: hits, their analogues and other compounds. The true share with any hit is near 10%. Unless noted, calls follow the shape of the dose curve; as a rule, active = well fitted inhibition curve with a large enough effect; inconclusive = small, poorly fitted or top-dose-only effect; inactive = no such curve, though single readings can be large or run the other way.

SMILES	JMJD2A Tudor	BAZ2B block	G9a inh	CtBP-E1A inh	HP1b binding inh	Six1-Eya2 blk
COc1ccc(Nc2nc(C(=O)N(CCO)Cc3ccccc3)cs2)cc1	-31%	50µM*	45µM*	.	17%	3
Cc1ccc(C(=O)N2NC(c3ccc(F)cc3)C3C(=O)N(c4ccc(C)cc4)C(=O)C32)cc1 (stereo not given)	-8%	-4%	-9%	0	83%	10
COc1ccc(N(CC(=O)N/N=C/c2ccco2)S(=O)(=O)c2ccccc2)cc1	?	?	50µM*	9	?	-1
Cc1cnc(CNc2ncnc3ccc(-c4ccccc4C(F)(F)F)cc23)cn1	.	.	0%[0.501 µM]	.	.	.
Cc1ccc(-c2n[nH]c(=S)n2/N=C/C=C/c2ccccc2[N+](=O)[O-])cc1	-36%	?	0.28µM*	-17	?	-28
COc1ccc([C@]23Cc4ccccc4C(O2)C2=C(CC4(CCCCC4)OC2=O)O3)cc1	.	-22%[22.9 µM]	8%[2.33 µM]	.	.	.
COc1ccccc1N1CCN(CC(=O)c2c(N)n(C)c(=O)n(C)c2=O)CC1	-13%	-20%	4%	1	39%	2
Cc1cc2c(s1)c1cnn(Cc3cccc(F)c3)c(=O)c1n2C	-27%	.	.	.	.	.
CC(C)C/C=C1\CCc2c([nH]c3ccccc23)C1=O	0%	3%	-3%	-14	25%	2
O=C(CN1C(=O)CC(c2ccccc2)Sc2ccccc21)Nc1cccc(Cl)c1 (stereo not given)	-12%	-3%	-3%[59 µM]	.	14%	.
CCOC(=O)CSc1nc(N)c(C#N)c(-c2ccc(OCC)cc2)c1C#N	-10%	-4%	45µM*	0	20%	4
O=C(Nc1nc2nc(-c3ccccc3)cc(=O)n2[nH]1)c1ccc(Cl)cc1	?	79µM*	?	.	26%	.
CCOc1ccc(OCCC(=O)N(CC)CC(=O)Nc2ccccc2C(F)(F)F)cc1	-25%	-1%	?	4	5%	0
O=C(Nc1nc(-c2ccco2)cs1)c1ccccc1	?	56µM*	?	0	-30%	-15
CCNC(=O)/C(C#N)=C/c1c(N2CCN(c3ccc(OC)cc3)CC2)nc2c(C)cccn2c1=O	20µM*	35µM*	40µM*	?	?	?
CC(=O)N[C@H]1C(O[C@@H]2O[C@H](C[C@@H](O)[C@H]3O[C@@H](N4CCC(=O)NC4=O)[C@H](O)[C@@H]3O)[C@H](O)[C@H](O)[C@H]2NC(=O)/C=C/CCCCCCCCCCC(C)C)OC(CO)[C@@H](O)[C@@H]1O (stereo not given in full)	.	.	-31%[59 µM]	.	.	.
O=C(Nc1ccc(NC(=O)C2CCCCC2)nc1)c1ccccn1	?	?	28µM*	-10	17%	-2
O=C(Cc1ccc(Cl)cc1)Nc1ccc(S(=O)(=O)Nc2ncccn2)cc1	-9%	-29%	79µM*	5	40%	0
COc1ccc(C(=O)NNC(=O)Cc2nc3nc(C)cc(C)n3n2)cc1	9%	-35%	0.35µM*	.	43%	2
Cc1ccc(NC(=O)CN2C(=O)CNC2=O)cc1	-3%	?	-4%	-6	17%	0
COCCn1c(SCC(=O)Nc2ccccc2C(F)(F)F)nc2ccccc2c1=O	-10%	6%	.	0	38%	-5
Cc1ccc(/C=C/C(=O)c2ccc(N3CCOCC3)cc2)s1	-23%	-6%	7%	-1	19%	7
O=C(c1ccc2c(c1)OCO2)N(Cc1ccco1)C1(C(=O)NC2CCCCC2)CCCCC1	-22%	-6%	79µM*	-14	-10%	13
COCCN(C(=O)CSc1nnc(C)n1Cc1ccccc1)c1c(N)n(CC(C)C)c(=O)[nH]c1=O	79µM*	-15%	3%	2	-3%	12
